Experimental findings from ChEMBL document CHEMBL3988442, “University of Dundee, Small-Polar-MMV Screening Library” (2021) are described below.

Test [1] has as its target T1, Aspartate--tRNA(Asp/Asn) ligase (Mycobacterium tuberculosis (strain ATCC 25618 / H37Rv)) (UniProt P9WFW3). Note: in the data most compounds retested in dose-response had high values.
T1 sequence (whole entry): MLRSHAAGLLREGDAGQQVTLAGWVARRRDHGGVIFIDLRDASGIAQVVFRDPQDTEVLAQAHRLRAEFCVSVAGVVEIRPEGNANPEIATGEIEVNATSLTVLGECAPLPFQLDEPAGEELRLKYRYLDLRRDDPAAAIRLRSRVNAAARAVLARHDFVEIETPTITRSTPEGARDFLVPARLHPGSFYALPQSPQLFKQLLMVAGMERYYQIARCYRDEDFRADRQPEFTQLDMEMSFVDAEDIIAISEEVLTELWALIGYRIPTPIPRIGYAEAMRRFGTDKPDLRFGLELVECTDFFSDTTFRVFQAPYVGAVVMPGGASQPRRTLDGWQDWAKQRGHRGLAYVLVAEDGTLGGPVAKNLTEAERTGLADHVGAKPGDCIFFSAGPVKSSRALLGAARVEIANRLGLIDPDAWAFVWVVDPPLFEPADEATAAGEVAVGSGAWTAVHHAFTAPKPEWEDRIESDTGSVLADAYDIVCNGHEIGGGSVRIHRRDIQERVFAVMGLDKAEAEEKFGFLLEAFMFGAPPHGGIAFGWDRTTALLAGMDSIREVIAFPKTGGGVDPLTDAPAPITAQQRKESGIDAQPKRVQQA
Briefly: Assay for Asp RNA synthetase-1 from Mycobacterium tuberculosis. The class given is functional. Set-up: scale not given: direction of the effect not stated beside the values. To be noted: 30 µM.

In test [2] the target is Shiga toxin 2 (Escherichia coli O157:H7) (UniProt P09385+P09386). Briefly: E. coli 0.157:H7 Shiga Toxin SOP - stx2 screening assay. Type of test: functional. Set-up: scale not given: direction of the effect not stated beside the values. To be noted: 30 µM.

As to `O=C1CC2(CCCNC2)C(=O)N1Cc1ccc(F)cc1` (centres undefined), the figures for the Percent Effect in test [1] and in test [2] were 3.3% and -4.45%, respectively.
With `O=C1CC[C@H]2[C@H](CCN2C(=O)C2CCCO2)N1CCN1CCCC1` (some centres undefined), the Percent Effect is -1.39% in test [1] and 4.3% in test [2].
As to `COc1ccccc1C1(C(=O)NCCN2CCOCC2)CCOCC1`, the figures for the Percent Effect in test [1] and in test [2] were 10.8% and 21.5%, respectively.
In the case of `Cc1ccc(-c2nnc(CN3CCc4cnc(C)nc4C3)o2)cc1`, the values for the Percent Effect in test [1] and in test [2] were 2.13% and -61%, respectively.
Taken in the same sequence, the figures for `CCN(Cc1ccc2c(c1)OCO2)Cc1nc(C)no1` were 4.08% and 23.9%.
With `Cc1cnc(CN(C)C2CCN(CC(=O)N(C)c3nccs3)C2)o1` (centres undefined), the Percent Effect is -1.66% in test [1] and -15.8% in test [2].
As for `CCc1nc(CN2CCCN(C(=O)C(C)n3ccnc3)CC2)cs1` (centres undefined), the Percent Effect was -1.76% in test [1] and 8.27% in test [2].
In the case of `CN(Cc1ccco1)C(=O)CN1CCCC(Cn2cncn2)C1` (centres undefined), the Percent Effect in test [1] is -1.04%; in test [2], -14.6%.
In the case of `COCc1nc(N(C)C)ncc1C(=O)NC(C)C`, the Percent Effect in test [1] was -0.697%; in test [2], -16.3%.
With `Cn1cnc2c1CCN(Cc1cccc(OCC(N)=O)c1)C2`, the Percent Effect is -4.08% in test [1] and -24.5% in test [2].
For `CCc1nc(C2CCCN2CCn2cncn2)no1` (centres undefined), the results for the Percent Effect in test [1] and in test [2] were 0.0232% and -0.231%, respectively.
For the molecule `COc1cc(CN(C)C(=O)NCCC2CCCO2)ccc1SC` (centres undefined), the Percent Effect in test [1] was -3.98%; in test [2] it was -6.71%.
Turning to `CCOCC1CN(S(=O)(=O)N(C)C)Cc2cnn(C)c21` (centres undefined), the Percent Effect in test [1] was -3.4%; in test [2], 6.68%.
In the case of `Cc1ccc(N2CC[C@H]3O[C@@H](C(=O)NCc4ccco4)CC[C@H]32)nn1`, the Percent Effect in test [1] is 12.5%; in test [2] it was -10.5%.
With `NC(=O)C1CCN(C(=O)Cn2nc(-c3ccccc3)oc2=O)C1` (centres undefined), the Percent Effect in test [1] was 7.46%; in test [2] it was -67.9%.
Take `Cc1nc(CN(C)C2CCN(CCCOc3ccccc3)C2)no1` (centres undefined): the Percent Effect in test [1] was 2.8%; in test [2], -39.6%.
On to `CCn1nccc1CNC(=O)C1CCCC1`, for which the Percent Effect was 11.4% in test [1] and -65.5% in test [2].
`CC(C)CCN1Cc2c(C(=O)O)ncn2-c2ccccc2S1(=O)=O`: the values for the Percent Effect in test [1] and in test [2] were -0.474% and -10.7%, respectively.
Consider `Cc1csc([C@@H]2C[C@@H]3CCN(Cc4cnn(C)c4)C[C@H]3O2)n1`, for which the Percent Effect in test [1] is -2.71%; in test [2], -29.9%.
Regarding `O=C1COC2(CCN(C(=O)c3ccco3)CC2)CN1Cc1cccnc1`, the Percent Effect is -2.62% in test [1] and -14.9% in test [2].
As for `Cc1cnc(Nc2nccnc2C2CCN(C)CC2)s1`, the Percent Effect in test [1] is -3.37%; in test [2], -20.6%.
For the molecule `CCn1cnnc1C1CCN(C(=O)c2cc3c(s2)CCC3)CC1`, the Percent Effect is -5.31% in test [1] and -11.1% in test [2].
`COCCN1CCN(CCCS(C)(=O)=O)CC1C` (centres undefined): the Percent Effect in test [1] was -5.8%; in test [2], -23.7%.
Taken in the same sequence, the figures for `CN1CCCN(c2nccc(-c3c[nH]nc3C3CCCCC3)n2)CC1` were 14.1% and -32.4%.
On to `NC(=O)CCOc1nc(-c2ccccc2Cl)no1`, for which the Percent Effect in test [1] was -4.51%; in test [2], -35.8%.
With `Cn1ccnc1CN1CCN(Cc2noc(-c3ccccc3)n2)CC1`, the values for the Percent Effect in test [1] and in test [2] were -2.31% and -6.06%, respectively.
With `CCCOCC(=O)NS(=O)(=O)c1ccc2c(c1)OCCCO2`, the values for the Percent Effect in test [1] and in test [2] were 1.8% and 17.6%, respectively.
In the case of `O=c1[nH]c2c(c(=O)n1C1CCCCC1)CCC2Nc1ccccc1Cl` (centres undefined), the values for the Percent Effect in test [1] and in test [2] were 4.33% and -5.14%, respectively.
As to `Cc1nn(-c2ccccc2)c(C)c1CNC1CCc2ncnn2C1` (centres undefined), the Percent Effect in test [1] was -2.94%; in test [2] it was 4.77%.
Consider `Cc1ccc(NC(=O)C2CSCN2C(=O)c2cnccn2)c(C)c1` (centres undefined), for which the Percent Effect in test [1] is 1.01%; in test [2], -39.3%.
In the case of `CCc1ccc(NC(=O)C2OC(c3cccs3)=NN2C(C)=O)cc1` (centres undefined), the Percent Effect in test [1] is -1.78%; in test [2] it was -90%.
Regarding `O=S(=O)(C1CC1)N1CCC2(COCc3cnc(N4CCOCC4)nc32)C1` (centres undefined), the Percent Effect in test [1] was -2.06%; in test [2] it was -56.7%.
For the molecule `Cc1cnn(CCNCc2nc(Cc3ccccc3)no2)c1`, the Percent Effect was -1.23% in test [1] and 25% in test [2].
On to `Cc1ccsc1CN(CCN(C)C)Cc1ccccn1`, for which the results for the Percent Effect in test [1] and in test [2] were -0.167% and 1.36%, respectively.
Regarding `Cn1cc(-c2cnc(N3CCCC3)nc2)cc1C(=O)O`, the Percent Effect in test [1] is -9.05%; in test [2], 10.6%.
`Cc1cc(CN(C)C(=O)C2CCS(=O)(=O)C2)no1` (centres undefined): the Percent Effect is -3.37% in test [1] and -1.66% in test [2].
For `Cc1c(O)oc(-c2ccc(Br)cc2)nc1=O`, the Percent Effect in test [1] is -1.84%; in test [2] it was -45.4%.
Regarding `c1cnc(N2CCOC3(CCN(CC4CCCCC4)CC3)C2)nc1`, the Percent Effect in test [1] is -0.897%; in test [2], -3.02%.
For the molecule `COc1ccc(N2CCC(C(=O)/N=c3/[nH]ccs3)CC2)nn1`, the Percent Effect in test [1] is -0.842%; in test [2], -7.73%.
On to `COCCn1nc(C(=O)N2CCCC2c2cccc(F)c2)ccc1=O` (centres undefined), for which the Percent Effect in test [1] came to 2.11%; in test [2], 1.07%.
Taken in the same sequence, the figures for `Cc1cnn(CC2CCCN2Cc2cc(=O)n3ccccc3n2)c1` (centres undefined) were 2.04% and 2.37%.
Regarding `CCCn1ncc2c(C(=O)Nc3cnn(CC)c3C)cc(C3CC3)nc21`, the values for the Percent Effect in test [1] and in test [2] were -1.49% and -0.924%, respectively.
Take `Cc1cn2nc(N3CCCN(Cc4noc(C)n4)CC3)sc2n1`: the Percent Effect in test [1] is -1.65%; in test [2], 0.184%.
On to `CCc1ccc(S(=O)(=O)N2CCC3(CC(C(=O)NC)=NO3)C2)cc1` (centres undefined), for which the values for the Percent Effect in test [1] and in test [2] were -3.62% and -7.42%, respectively.
Take `Cc1nc(CN2CCC(N(C)Cc3noc(C4CC4)n3)C2)oc1C` (centres undefined): the Percent Effect in test [1] was 1.48%; in test [2] it was -11%.
Taken in the same sequence, the figures for `Cc1csc(CNC(=O)N(C)Cc2cnn(C)c2)n1` were 1.54% and -1.35%.
In the case of `CN(Cc1nnc(C2CC2)n1C)C1CCN(CCc2cccs2)C1` (centres undefined), the Percent Effect in test [1] is 1.39%; in test [2], -43.7%.
